The values below come from the supplement of paper PMC10338343.

± gives the standard deviation. Some results are limits rather than exact numbers.

In the test the test system is MILI (PIWIL2) piRISC loaded with piRNA #1 (26 nt). In words: pre-steady-state target cleavage rate (min^-1); guide: piRNA #1 5'p-UGAGGUAGUAGGUUGUAUAGUAUCCA; MIWI and MILI are mouse PIWI proteins and EfPiwi is from a freshwater sponge; tags in brackets are library labels; higher = faster piRNA-guided slicing of the target. The settings on record: auxiliary factor: 500 nM mouse GTSF1. In short, it runs like this:
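In Cleave-'n-Seq, a transcribed, DNA-blocked target RNA library (0.1 nM) was combined with 1 nM active affinity-purified piRISC bearing one synthetic guide, with or without 500 nM GTSF1 partner protein. Reactions ran in HEPES–potassium acetate buffer at 33 °C for 0–8 or 0–960 min. Uncleaved targets were sequenced and normalised to depth and to weakly complementary targets, three trials were pooled, and k3 was capped at 0.0001 min^-1. The pre-steady-state cleavage rate was obtained by fitting a burst-and-steady-state model.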
Turning to GGAGACCUAUGAUAUGUUCCUACUACGUGA, the “pre-steady-state target cleavage rate” value was below 0.0001.

Consider GGAGACCUAUCUAAACAACGUACUACCUCA, for which the “pre-steady-state target cleavage rate” value came to 0.00647 ± 0.0027.

As to GGAGACCUAACUUUACAAGCUACUACCUCA, the “pre-steady-state target cleavage rate” value stood at 0.135 ± 0.025.

In the case of GGAGACCUAUGAUAUGUUCCUACUACCUGCA, the “pre-steady-state target cleavage rate” value is below 0.0001.

In the case of GGAGACCUAUGAUAACAACCUACUACACUCA, the “pre-steady-state target cleavage rate” value is 0.00558 ± 0.0031.

Turning to GGAGACCUUACUUACAACCUACUACCUCA, the “pre-steady-state target cleavage rate” value is 0.0198 ± 0.0056.

As to GGAGACCUAUGUAUACCAACCUACUACCUCA, the “pre-steady-state target cleavage rate” value was 0.00297 ± 0.003.

GGAGACCUAUCUAUACAACGUACAACCUCA: the “pre-steady-state target cleavage rate” value came to 0.0149 ± 0.0048.

Consider GGAGACCUAACAAUACAACGUACUACCUCA, for which the “pre-steady-state target cleavage rate” value amounted to 0.00908 ± 0.0045.

In the case of GGAGUGGAUACUAAAGAACCUACUACCUCA, the “pre-steady-state target cleavage rate” value is 0.167 ± 0.011.

Take GGAGACCUAUGAAUACAACCGUACUACCUCA: the “pre-steady-state target cleavage rate” value came out at 0.00389 ± 0.003.

Regarding GGAGACCUAUCAAUACAUCCUACUACCUCA, the “pre-steady-state target cleavage rate” value was 0.109 ± 0.02.

For GGAGACCUAUGAUUACAACCUACAUCCUCA, the “pre-steady-state target cleavage rate” value was found to be 0.00278 ± 0.0025.

As for GGAGACCUAUGAAUACAACCUACUACCGCA, the “pre-steady-state target cleavage rate” value worked out at 0.00764 ± 0.003.

Turning to GGAGACCUAUGAAUACAACCUACUACCAUCA, the “pre-steady-state target cleavage rate” value turned out to be 0.00646 ± 0.0026.

As to GGAGACCUUUCUAUACAACCUUCUACCUCA, the “pre-steady-state target cleavage rate” value is 0.00706 ± 0.003.

Take GGAGACCUAACUAUAGAUCCUACUACCUCA: the “pre-steady-state target cleavage rate” value was 0.203 ± 0.026.

Consider GGAGACCUAUGAAUACAACCUACUACGCUCA, for which the “pre-steady-state target cleavage rate” value came to 0.0107 ± 0.0039.

GGAGUGGAUUCUAUACAACCAACUACCUCA: the “pre-steady-state target cleavage rate” value is 0.00438 ± 0.0023.

For GGAGACCUAUGAAUACAACGUACUACCUCA, the “pre-steady-state target cleavage rate” value is 0.00541 ± 0.0019.

As to GGAGACCUAUGAUAUGAACGCUACUACCUCA, the “pre-steady-state target cleavage rate” value is below 0.0001.

For the sequence GGAGACCUUAGUAUACAACCUACUAGCUCA, the “pre-steady-state target cleavage rate” value worked out at 0.00944 ± 0.0043.

Consider GGAGACCUAUGAUUACUACCUACAACCUCA, for which the “pre-steady-state target cleavage rate” value is 0.00398 ± 0.0024.

As to GGAGACCUAUGUAUACAACCUACUCCCUCA, the “pre-steady-state target cleavage rate” value turned out to be 0.0316 ± 0.0063.

As to GGAGACCUUACUAUAGAACCUACUAGCUCA, the “pre-steady-state target cleavage rate” value was determined as 0.00445 ± 0.0038.

With GGAGACCUAUGAAUACAACCUAACUACCUCA, the “pre-steady-state target cleavage rate” value was 0.00316 ± 0.0021.

Take GGAGACCUAUGUAUACAACCUACUCACCUCA: the “pre-steady-state target cleavage rate” value stood at 0.0823 ± 0.015.

As to GGAGACCUAUGAUAUGUAACCUACUACCUCA, the “pre-steady-state target cleavage rate” value is 0.017 ± 0.0038.

For the sequence GGAGUGGAUACUAUACAACCUCUACCUCA, the “pre-steady-state target cleavage rate” value amounted to 0.0226 ± 0.0033.

Take GGAGACGAUAGUAUAGAACCUACUACCUCA: the “pre-steady-state target cleavage rate” value is 0.158 ± 0.013.

On to GGAGACCAUACUAUACUUGCUACUACCUCA, for which the “pre-steady-state target cleavage rate” value is 0.0454 ± 0.0044.

On to GGAGUGGAUACUAAACAACCUACUAGCUCA, for which the “pre-steady-state target cleavage rate” value stood at 0.0437 ± 0.0085.

In the case of GGAGACGAUACUUUACAACCUUCUACCUCA, the “pre-steady-state target cleavage rate” value stood at 0.00805 ± 0.0018.

Turning to GGAGACCUAUGAUUACAACCUACUACCUA, the “pre-steady-state target cleavage rate” value was determined as 0.00393 ± 0.0024.

On to GGAGACCUAUGAUAUGUACUCUACUACCUCA, for which the “pre-steady-state target cleavage rate” value is below 0.0001.

GGAGACCAUAGUAUACUACCUACUACCUCA: the “pre-steady-state target cleavage rate” value was found to be 0.131 ± 0.013.

With GGAGACGAUACUAAACAACCUACUACCACA, the “pre-steady-state target cleavage rate” value was 0.214 ± 0.019.

As for GGAGACCUUACAAUACAACCUUCUACCUCA, the “pre-steady-state target cleavage rate” value turned out to be 0.00687 ± 0.0029.

For the sequence GGAGACCUAUCUAUACAUCCAACUACCUCA, the “pre-steady-state target cleavage rate” value amounted to 0.00941 ± 0.0034.

In the case of GGAGACCUAUGAUAACAACCUACUACCUGCA, the “pre-steady-state target cleavage rate” value was found to be 0.00443 ± 0.0033.
